Sampled rows, rich in hits. Any-hit rate of the full collection: about 1.3%.
GALR2 blocker = antagonists of human galanin receptor 2 (GALR2); GALR2-expressing cells, antagonist mode; inhibition, % at 4 µM; actives 0.39% (n = 140,000); AID 828; O43603; in the data active means inhibition above about 27%;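 further: cells stimulated with galanin 1-16 at roughly its EC80; 0% = agonist challenge control and 100% = basal control without agonist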
Target sequence (O43603 whole entry, looked up): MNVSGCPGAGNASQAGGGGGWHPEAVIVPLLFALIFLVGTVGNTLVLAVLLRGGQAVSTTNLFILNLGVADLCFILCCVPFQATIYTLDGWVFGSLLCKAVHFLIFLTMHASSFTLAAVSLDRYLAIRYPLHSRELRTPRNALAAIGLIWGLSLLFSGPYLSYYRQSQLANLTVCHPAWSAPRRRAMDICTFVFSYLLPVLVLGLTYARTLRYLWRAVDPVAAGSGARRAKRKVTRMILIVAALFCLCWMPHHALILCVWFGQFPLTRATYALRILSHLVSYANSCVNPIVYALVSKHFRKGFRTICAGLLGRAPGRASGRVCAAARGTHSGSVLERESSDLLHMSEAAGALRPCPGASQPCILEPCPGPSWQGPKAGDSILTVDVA
S1P4 antagonist = blocks the human S1P4 receptor; O95977; S1P4-expressing cells, antagonist mode, reporter read-out; inhibition, % at 4.98 µM; actives 0.26% (n = 220,000); AID 1510; in the data active means inhibition above about 29%;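 further: 0% = wells stimulated with agonist and 100% = vehicle wells without agonist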
GALR2 ag = GALR2 (human) receptor agonism; AID 803; O43603; actives 0.48% (n = 140,000); GALR2-expressing cells, agonist activation read-out; activation, % (no concentration beside the values); in the data active means activation above about 5%, passing the limit was not always enough;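 further: 0% = vehicle buffer wells and 100% = reference agonist at full effect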
S1P3 antag = blocks the human S1P3 receptor | Q99500 | CHO S1P3 NFAT-BLA reporter, FRET fluorescence, antagonist mode | inhibition, % at 4.98 µM | actives 0.27% (n = 170,000) | AID 485;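 active means inhibition above the plate cutoff, the mean inhibition of test wells on that plate plus 3 SD, cut at about 28% in these data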;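 further: cells challenged with S1P at its EC80 of 0.8 µM; blue over green emission ratio from cleaved BLA substrate after 4 h stimulation; 0% = S1P-stimulated wells and 100% = unstimulated DMSO-only wells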
S1P4 ag = activates the human S1P4 receptor. actives 0.35% (n = 220,000). activation, % at 4.98 µM. S1P4-expressing cell line, agonist reporter assay; in the data active means activation above about 11%;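 further: 0% = DMSO vehicle and 100% = reference agonist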
* hit, by the source's call; / = no result shown.

SMILES	GALR2 blocker	S1P4 antagonist	GALR2 ag	S1P3 antag	S1P4 ag
CCCCNC(=O)/C(C#N)=C/c1ccc(F)cc1F	/	-4	/	-2	0
CN1C(=O)/C(=C/c2ccccc2OCc2ccccc2)NC1=S	-10	-24	0	-19	0
CC(C)c1ccc(-c2nc(N3CCCCCC3)nc3n[nH]c(N)c23)cc1	-3	-7	-3	/	-2
CCOc1ccc2nc(NC(=O)Nc3cccs3)sc2c1	0	12	0	58*	3
FC(F)(F)c1cccc(-c2nnc3ccc(C(F)(F)F)cn23)c1	-7	-5	-1	93*	1
CCN=C1SC(CC(N)=O)C(=O)N1CC (stereo not drawn)	/	-11	/	11	1
COC(=O)Cc1c(C)c2ccc(OC(=O)c3ccco3)cc2oc1=O	-2	1	3	-23	2
COc1ccc(-n2nnnc2S(=O)(=O)CC(=O)N2CCCCC2)cc1	48*	54*	-2	18	-3
CN(CC(=O)NCCC1=CCCCC1)S(=O)(=O)c1ccc2c(c1)c(=O)n(C)c(=O)n2C	-4	1	-3	74*	-1
CC(Nc1ccc(Br)cn1)c1cc(Cl)ccc1O (stereo not drawn)	-8	8	-1	67*	3
COC(=O)c1c(NC(=O)C(C)C)sc2c1C(C(=O)OC)CC2 (stereo not drawn)	-3	-4	0	/	-2
O=C(NCc1ccccc1F)C1CCN(C(=O)NCc2ccccc2)CC1	0	3	-1	68*	-1
COC(=O)C1=CN(C(C)C)C=C(C(=O)OC)C1c1cc(Br)c(OC)c(OC)c1	3	-14	22*	/	3
CCC(CC)C(=O)NCc1cccnc1	/	-5	/	-6	0
CCOc1ccc(C2=CS/C(=C(\C#N)c3nnc4n3CCCCC4)N2CC)cc1	-8	-5	2	/	15*
O=C(Cc1cccs1)Nc1cccc(C(=O)Nc2ccco2)c1	25	-20	-2	52*	-3
O=C(OCCN1CCN(c2ncc(C(F)(F)F)cc2Cl)CC1)c1ccc(F)cc1	-3	-6	-2	/	-1
CCOC(=O)c1ccc(N=c2sc(C(=O)OC)cc(=O)n2CCCN2CCOCC2)cc1	6	60*	-1	1	0
Cc1ccccc1NC(=O)CSc1nc2c(c(-c3ccco3)c1C#N)CCCC2	5	-1	0	79*	2
Cc1ccc(Sc2ccc(CN3CCCCC3)cc2[N+](=O)[O-])cc1	/	-15	/	7	0
NC(=O)C1CCCNC1 (stereo not drawn)	/	/	/	-8	/
COC(=O)c1sccc1NC(=O)CC1C(=O)NCCN1C(=O)Nc1cc(Cl)ccc1OC (stereo not drawn)	/	12	/	-12	-5
NC1=NC(=O)/C(=C/c2cn(Cc3ccccc3)c3ccccc23)S1	3	-12	5.3*	4	1
C/C(=N/NC(=O)c1ccncc1)c1cc2ccc(O)cc2oc1=O	-24	-68	7.5*	-31	48*
CCOC(=O)c1cc2c(=O)n3ccccc3nc2n(CC(C)C)c1=NC(=O)c1ccco1	0	-8	4	/	9
SMILES	GALR2 blocker	S1P4 antagonist	GALR2 ag	S1P3 antag	S1P4 ag
CCOc1cccc2cc(-c3nnc(-c4ccccc4)o3)c(=O)oc12	/	/	/	65*	/
COc1ccc(Cl)c(Cn2c(NCc3ccco3)nc3c2c(=O)n(C)c(=O)n3C)c1	-2	-14	-3	12	1
O=C(NCCCN1CCC(Cc2ccccc2)CC1)C1CC(=O)N(C2CCCC2)C1 (stereo not drawn)	2	-13	-3	104*	0
CN1N=C(C(=O)N2CCCC(C(=O)c3cccc(C(F)(F)F)c3)C2)CCC1=O (stereo not drawn)	/	8	/	-13	0
CCCC(=O)OCCNc1cc(Sc2nccn2C)c2nonc2c1[N+](=O)[O-]	4	-16	6.2*	-6	0
Nc1ccc(O)cc1C(=O)OCC(=O)c1ccc(C2CCCCC2)cc1	13	8	6.3*	6	1
COc1ccc(/C=C(\C#N)C(=O)C(C)(C)n2cncn2)cc1	/	0	/	-11	0
COc1ccc(-c2cc3nc(-c4ccccc4)cc(N4CCC5(CC4)OCCO5)n3n2)cc1	-12	-39	1	54*	1
CCOc1cc(C(=O)CSc2nnc(CNc3ccc(Cl)cc3)o2)ccc1NC(=O)CC	27	-11	7.8*	22	0
COc1ccc2c(c1)c(CCN1C(=O)c3ccccc3C1=O)cn2C(=O)c1ccco1	13	0	-2	55*	2
N#Cc1cnn(-c2cccc(Cl)c2)c1-n1cccc1	/	-9	/	7	1
CC(C)c1ccc(-c2nc(N3CCCC3)nc3n[nH]c(N)c23)cc1	3	-3	6.2*	/	1
O=C(O)c1ccccc1C(=O)Nc1ccccn1	-6	-5	-1	-19	-1
CCN(CC(=O)NC1CCS(=O)(=O)C1)c1nc(-c2ccccc2)nc2ccccc12 (stereo not drawn)	-5	-8	0	94*	-1
COc1ccc(C(=O)N/C(=C/c2cccs2)c2nc3ccccc3[nH]2)cc1OC	1	-11	-1	-17	0
Cc1ccc(NC(=O)C2CC(=O)Nc3ncnn32)c(C)c1 (stereo not drawn)	/	1	/	-6	0
O=c1[nH]c2ccc(S(=O)(=O)Nc3ccc(-c4nnc5n4CCCCC5)cc3)cc2o1	-6	-1	-1	66*	-1
COc1ccc(C2CC(c3c(O)cc(C)oc3=O)=NCCS2)c(OC)c1 (stereo not drawn)	28*	-7	0	31	-1
CCCSc1ccc(-c2nn(-c3ccccc3)cc2/C=C(/C#N)C(=O)N2CCOCC2)cc1	8	-4	-1	14	0
Cc1nn(Cc2ccc(F)cc2)c(C)c1NC(=O)c1cc(-c2ccc3c(c2)OCO3)on1	8	-4	-3	6	0
Cc1ccc(Cn2c(=N)c(C(=O)NCc3ccco3)cc3c(=O)n4ccccc4nc32)cc1	-4	0	6.8*	-14	4
O=C(NCC1CCCO1)c1cncc(Br)c1 (stereo not drawn)	/	2	/	-9	0
Cc1ccc(-c2csc3ncnc(Sc4nnc(CN5CCCCCC5=O)o4)c23)cc1	27*	3	7	22	-2
COc1ccc(Br)cc1CN1CCCC(C(=O)N2CCCCC2)C1 (stereo not drawn)	-7	-4	-2	/	0
Cc1cc(C2(c3ccc(O)c(C)c3)C(=O)Nc3ccccc32)ccc1O	-4	-3	-1	/	0
SMILES	GALR2 blocker	S1P4 antagonist	GALR2 ag	S1P3 antag	S1P4 ag
CCOC(=O)N1CCC(N2C(=O)c3ccc(C(=O)O)cc3C2=O)CC1	-10	9	-1	-34	1
CCSc1nc(-c2ccccc2)nc(C(Cl)Cl)n1	-4	-6	7.6*	2	0
CCOc1ccc(Nc2ccc(N3C(=O)CCC3=O)cc2[N+](=O)[O-])cc1	/	-2	/	-10	0
C=CCOC(=O)C1=C(C)NC(C)=C(C(=O)OCC=C)C1c1cn(-c2ccccc2)nc1-c1ccco1	-1	-24	5.1*	-3	1
CCOc1ccc(NC(=O)CCN2CCN(S(=O)(=O)c3ccc(OC)cc3)CC2)cc1	-2	-18	-2	/	0
COCCCNC(=O)c1c(N)n(/N=C/c2cccs2)c2nc3ccccc3nc12	-12	-10	20*	/	2
COc1ccc(/C=C(/NC(=O)/C=C/c2ccccc2)C(=O)NCCCCCC(=O)O)cc1	/	-14	/	-5	2
COC(=O)c1ccc(C(C(=O)NCc2ccccc2)N(Cc2ccco2)C(=O)c2cnccn2)cc1 (stereo not drawn)	-11	2	-1	-6	19*
